Screening data (PubChem BioAssay)
This is a sample that favours compounds with a hit; in the whole collection about 21% have one here.
Cycloheximide cs – counter-screen hit for Shiga toxin inhibitors, cycloheximide; actives 12% (n = 300,000); max response, %; AID 2314; cell reporter, cycloheximide protein synthesis inhibition counterscreen; in the data active means max response mostly above about 13%, no sharp cut-off; inactive means mostly below about 14%; further: read at 38.3 µM for the half of the compounds with a filed dose; 0% is about no effect
NS1 inh – inhibitors of influenza NS1 protein function; Potency, µM (series often up to 46.1 µM), without a hit: at the highest dose activity, positive = more growth; actives 0.4% (n = 270,000); calls by dose curve; further: potency means the concentration at half of the fitted maximal effect; actives are rising curves; nearly all actives have a fitted effect of over 50% in size
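Compounds were scored for reversing the slow growth caused by influenza A NS1 in S. cerevisiae, measured by optical density at 600 nm. Assay medium contained 2% galactose at pH 6.0; NS1-free yeast of the same strain were the positive control.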
Pf growth 48h – P. falciparum growth inhibition at 48 hours (one generation); Potency, µM (titrated, usually from 28.7 µM), for the others: top-dose activity change, negative = inhibition, most hits filed as inhibitors; P. falciparum luciferase growth in erythrocytes, 48 h; actives 5.9% (n = 310,000); further: potency means the concentration at half of the fitted maximal effect; on the % scale 0 is the no-effect control and ±100 the full control effect
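Growth was read as firefly luciferase luminescence after a 48 h, 37 C, 5% CO2 exposure of compounds to reporter-bearing P. falciparum cultures (0.1% parasitemia, 2% hematocrit final) in Albumax-supplemented RPMI 1640.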
Shiga toxin inh – Shiga toxin inhibition; Vero cells, Shiga toxin protein synthesis inhibition reporter; inhibition, % at 38.7 µM; AID 2315; actives 9.2% (n = 290,000); in the data active means inhibition mostly above about 28%, no sharp cut-off; inactive means mostly below about 43%; further: 0% is about no effect
Giardia FBPA inh – inhibitors of Giardia lamblia fructose-1,6-bisphosphate aldolase; A8B2U2; purified Giardia FBPA; Potency, µM (top dose mostly 59.6 µM), for inactives: at the highest dose activity, negative = inhibition, actives largely listed as inhibitors; actives 0.71% (n = 290,000); further: potency means the concentration at half of the fitted maximal effect; on the % scale 0 is the no-effect control and ±100 the full control effect; nearly all actives have a fitted effect of over 55% in size
Target sequence (A8B2U2 whole entry, looked up): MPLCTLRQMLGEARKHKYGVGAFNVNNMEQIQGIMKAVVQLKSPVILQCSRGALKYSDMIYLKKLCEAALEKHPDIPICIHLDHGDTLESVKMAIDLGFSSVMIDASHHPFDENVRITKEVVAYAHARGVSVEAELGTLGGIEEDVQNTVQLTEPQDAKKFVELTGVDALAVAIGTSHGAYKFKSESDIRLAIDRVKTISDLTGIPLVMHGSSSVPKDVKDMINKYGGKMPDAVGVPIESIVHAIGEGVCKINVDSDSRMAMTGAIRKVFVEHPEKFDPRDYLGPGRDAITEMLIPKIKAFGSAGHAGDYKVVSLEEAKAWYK
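40 nM FBPA preincubated 10 min at RT with compound (up to 57.5 uM final), then substrate plus GAPDH/TPI/NAD/arsenate coupling and diaphorase/resazurin added. Fluorescence read after 20 min at RT, 525/598 nm.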
Pf growth 96h – P. falciparum growth inhibition at 96 hour, primary screen for plastid delayed-death inhibitors; actives 6.9% (n = 320,000); P. falciparum luciferase reporter growth, 96 h; Potency, µM (doses to about 28.7 µM), inactives show top-dose activity change, negative = inhibition, most hits filed as inhibitors; AID 504834; further: potency means the concentration at half of the fitted maximal effect; on the % scale 0 is the no-effect control and ±100 the full control effect
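Cell-based qHTS: luciferase-tagged P. falciparum in erythrocytes (2% hematocrit, 0.05% parasitemia final) incubated with compounds for 96 hours, 37 C, 5% CO2; luciferase detection reagent then added and luminescence measured.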
* hit, by the source's call; ? = inconclusive; · = no result given; [ ] = dose if it differs, or a comment. Unless noted, the call rests on the fitted dose curve; in most records, active means well fitted curve in the direction sought with a large enough effect; inconclusive means small, poorly fitted or top-dose-only effect, or another doubt; inactive means no such curve, though single readings can be large; an effect the other way counts as inactive or inconclusive.

SMILES	Cycloheximide cs	NS1 inh	Pf growth 48h	Shiga toxin inh	Giardia FBPA inh	Pf growth 96h
CC(=O)CCC(=O)NC1CCCc2c1cnn2-c1ccc(C(C)(C)C)cc1 (stereo not drawn)	2	-2%	9%	13	-1%	-32%
CCOC(=O)N/N=C\c1ccc([N+](=O)[O-])s1	10	·	?	42	0%	?
CC1CC(C)CN(C(=O)CN2C(=O)NC3(CCCCCCC3)C2=O)C1 (stereo not drawn)	·	·	-10%	·	·	-4%
CC(/C=C/c1ccccc1)=N/NC(=O)c1cc([N+](=O)[O-])cc([N+](=O)[O-])c1	-10	27%	?	-1	14%	72%
Clc1ccc2c(N/N=C/c3ccc(Br)cc3)ccnc2c1	9	-22%	0.33µM*	21	-6%	1.5µM*
Cc1ccc(S(=O)(=O)NC(CC(N)=O)C(=O)O)cc1 (stereo not drawn)	2	-2%	7%	14	7%	?
Cc1cc(=O)[nH]c(N/N=C/c2cccc([N+](=O)[O-])c2)n1	-1	7%	26%	-7	?	300%
Cc1nc2ccccc2c(=O)n1/N=C/c1ccccc1OC(F)F	-2	-3%	31%	18	3%	12%
Cc1ccc(S(=O)(=O)NC(=O)NC(C)c2ccc(F)cc2)cc1 (stereo not drawn)	-2	10%	12%	12	16%	48%
CCCCn1c(N)c(N(CC)C(=O)c2ccccc2F)c(=O)[nH]c1=O	28	12%	20%	27	12%	4%
CCCc1cc(C(=O)NC2CCCCC2)no1	62*	-16%	105%	61*	6%	31%
O=C(COC(=O)c1cccnc1)Nc1cccc(Cl)c1	2	-4%	-16%	-7	3%	4.7µM*
CCOC(=O)c1ccc2c(c1)C1C=CCC1C(C(=O)OCC)N2 (stereo not drawn)	1	19%	12µM*	·	-14%	3%
CC(C)=CCC/C(C)=C/COc1c2occc2cc2ccc(=O)oc12	·	·	·	·	-23%	·
CCCCN(C(=O)CC1CCCC1)c1c(N)n(CCCC)c(=O)[nH]c1=O	·	·	-30%	·	·	-5%
CC1=C(C(=O)OC2CCCCC2)C(c2cccnc2)n2nnnc2N1 (stereo not drawn)	-1	?	13%	-7	0%	2%
O=c1/c(=C\c2cc([N+](=O)[O-])cc([N+](=O)[O-])c2O)sc2nc3ccccc3n12	5	·	2%	13	16µM*	-88%
CCCC(=O)Nc1nc2ccc(OCC)cc2s1	46*	-6%	0%	73*	0%	10%
CCS(=O)(=O)N1CCN(c2ccc(C(=O)NC3C4CC5CC(C4)CC3C5)cc2[N+](=O)[O-])CC1 (stereo not drawn)	-3	-1%	12µM*	-7	-14%	?
Cc1nonc1NC(=O)c1ccc(Cl)c(S(=O)(=O)N2CCCCC2)c1	2	-7%	-6%	4	5%	2.6µM*
NNc1nc2ccccc2c(=O)n1Cc1ccccc1	29*	9%	59%	43*	-4%	?
COc1ccccc1CNc1cc(-c2c(C)noc2C)ncn1	·	·	·	·	3%	·
COC(=O)c1cccc(CSc2nnc(C)s2)c1	23*	-11%	103%	97*	-19%	147%
COC1=C[C@H]2[C@H]3Cc4ccc(OC)c(O)c4[C@@]2(CCN3C)CC1=O	·	·	·	·	-28%	·
Cc1ccc(-c2cc(C(=O)N3CCCc4ccccc43)c3ccccc3n2)cc1	-2	-54%	8.3µM*	-13	-10%	·
SMILES	Cycloheximide cs	NS1 inh	Pf growth 48h	Shiga toxin inh	Giardia FBPA inh	Pf growth 96h
NC(=O)C1CCN(C(=O)COc2ccc(Nc3ccccc3)cc2)CC1	0	-3%	-5%	26	-14%	-16%
CCCN(Cc1ccccc1)C(=S)NC(=O)c1ccccc1[N+](=O)[O-]	-2	0%	-14%	-8	-8%	-1%
O=C(OCc1nc2ccccc2s1)C1CCN(C2=NS(=O)(=O)c3ccccc32)CC1	61*	-1%	76%	60*	1%	?
Cc1cc(C)n(-c2nc3ccccc3c(=O)n2OCC(=O)N(C)C)n1	5	-6%	?	6	11%	2%
O=C1c2ccccc2NC(c2cnc3ccccc3n2)N1O (stereo not drawn)	49*	-123%	343%	71*	?	12%
CCC(=O)N(CC)c1nc(-c2ccc(OC)cc2)cs1	61*	-10%	84%	84*	-1%	0%
COc1ccc(CCNC(=O)Nc2ccccc2[N+](=O)[O-])cc1	37*	-2%	0%	67*	2%	3%
CCC1CCCCN1C(=O)CSc1nc2c([nH]c3ccccc32)c(=O)n1C (stereo not drawn)	-1	-16%	9.3µM*	-6	1%	-1%
CCOC(=O)C1C(=O)N(C(=O)c2ccc(OC)cc2)CC1c1ccccc1 (stereo not drawn)	9.6*	1%	23%	16	6%	·
CN(C)c1ccc(N=Cc2ccco2)cc1	55*	?	0.83µM*	99*	2.8µM*	?
N#Cc1ccc(NC(=O)C2=COCCO2)cc1	·	·	120%	·	·	173%
Cc1ccc(SCC(=O)NCCCc2ccccc2)cc1	4	-13%	14%	-16	3%	0%
O=C(CCCNC(=O)c1ccc(Cl)cc1)OCc1cccc(Br)c1	·	·	-17%	·	·	31%
CC1(C(=O)NCCN2CCOCC2)C=CCN1C(=O)c1ccccc1 (stereo not drawn)	26*	-19%	13%	41*	0%	0%
O=C(NC(CC(=O)N1CCN(c2ccccc2O)CC1)c1ccccc1)c1ccccc1Cl (stereo not drawn)	·	·	10µM*	·	·	?
O=S(=O)(O)CC(S)CS (stereo not drawn)	·	·	2%	·	·	-16%
CSc1n[nH]c(-c2ccc(C(F)(F)F)cc2)n1	41*	1%	66%	107*	-11%	87%
COc1ccc(CNC(=O)c2onc(C)c2Cl)cc1	-2	-7%	-3%	20	0%	13µM*
COC(=O)C1=C(C(=O)OC)[C@@H]2N(C)c3ccccc3[C@@]23C[C@@H](CO)N=C3N1	·	·	·	·	7%[12.9 µM]	·
CC(=O)N1CCc2cc(Br)cc(S(=O)(=O)N3CCC(C(=O)O)CC3)c21	-4	-1%	?	-9	-5%	64%
Cc1ccnc(NS(=O)(=O)c2cc(-c3cc(C)no3)ccc2C(C)C)c1	17*	6%	23%	28*	-10%	10µM*
